Bioassay records as filed in PubChem.
This is a sample that favours compounds with a hit; in the whole collection about 1.8% have one here.
LGR2 antag: blocks bursicon-induced cAMP signaling via Drosophila LGR2. HEK293 LGR2, CRE-luciferase, bursicon-stimulated, 4 h. inhibition, % at 9.99 µM. 380,000 tested, 0.35% active;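 active = drop in luminescence signal, shown as inhibition above about 50% in the replicate tests, limit read from the data, passing the limit was not always enough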;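 also: agonist challenge used bursicon conditioned medium at about half maximal strength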
EWS-Fli block: inhibitors of EWS/Fli oncoprotein transcriptional activity | A673 NR0B1-luciferase reporter, viability-normalised | inhibition, % at 12.6 µM | 350,000 tested, 0.67% active;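 active = mean inhibition of at least 50% after viability correction, with every replicate also passing that limit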;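 also: firefly luciferase signal divided by Alamar Blue viability fluorescence both relative to DMSO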
PAX8 inh HTS: lowers PAX8-driven luciferase in RMG-I cells; RMG-I TPO-luciferase reporter, SteadyGlo, 24 h; inhibition, % at 12.6 µM; 360,000 tested, 1.2% active;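 active = mean replicate inhibition at least 60% with every replicate also reaching 60%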;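 also: luciferase light reporting Pax8 driven TPO promoter activity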
F508del corr: CFTR F508del correction in bronchial cells; CFBE cells, YFP halide quenching; stimulated with forskolin plus potentiator P3; % fluorescence drop versus neutral controls; activity (quench increase), % at 7.58 µM; 350,000 tested, 0.36% active; AID 720511;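 active = mean added fluorescence quench of at least 8% versus neutral control, with both replicates also reaching 8%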;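 also: cells transiently co-express mutant CFTR-F508del with the halide-sensitive YFP; corrector assay measuring rescue of mutant channel to the surface after 24 h compound exposure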
A number is an active result.

What do the screens show for `C[C@H]1CN([C@@H](C)CO)C(=O)c2cc(C#CCc3ccccc3)cnc2O[C@H]1CN(C)CC1CC1`?
LGR2 antag: inactive; EWS-Fli block: inactive; F508del corr: inactive

What do the screens show for `O=C(Cc1ccccn1)NCC[C@H]1CC[C@H](NC(=O)Nc2ccc(C(F)(F)F)cc2)[C@H](CO)O1`?
LGR2 antag: inactive; EWS-Fli block: inactive; PAX8 inh HTS: 69; F508del corr: 22

What do the screens show for `c1ccc(COc2cccc(-c3cc4nc(NCCCn5ccnc5)ccn4n3)c2)cc1`?
LGR2 antag: 80; EWS-Fli block: inactive; PAX8 inh HTS: inactive; F508del corr: inactive

How did C[C@@H]1CN([C@@H](C)CO)C(=O)c2cc(C#Cc3ccc(F)cc3)cnc2O[C@@H]1CN(C)Cc1ccccn1 do in these assays?
LGR2 antag: inactive; EWS-Fli block: inactive; F508del corr: inactive

Results for C[n+]1ccc(/C=C/c2c[nH]c3ccc(F)cc23)cc1 ?
LGR2 antag: inactive; EWS-Fli block: inactive; PAX8 inh HTS: 70; F508del corr: inactive

How did Cc1ccccc1S(=O)(=O)N1C[C@H](O)COC[C@@H]2O[C@@H](CC(=O)N3CCC(Cc4ccccc4)CC3)CC[C@H]21 do in these assays?
LGR2 antag: inactive; EWS-Fli block: inactive; PAX8 inh HTS: inactive; F508del corr: inactive

How did C=C(C)COc1ccc(-c2n[nH]c(C)c2-c2ccc(OC)c(OC)c2)c(O)c1 do in these assays?
LGR2 antag: inactive; EWS-Fli block: 61; PAX8 inh HTS: inactive; F508del corr: inactive

How did CC[C@@H](C(=O)[C@@H](C)[C@@H](O)[C@H](C)[C@@H]1O[C@@H]([C@@H](CC)C(=O)O)CC[C@@H]1C)[C@H]1O[C@]2(C=C[C@@H](O)[C@]3(CC[C@@](C)([C@H]4CC[C@](O)(CC)[C@H](C)O4)O3)O2)[C@H](C)C[C@@H]1C do in these assays?
EWS-Fli block: inactive; PAX8 inh HTS: 109; F508del corr: inactive

Results for O=C(Oc1ccc(/C=N/n2cnnc2)cc1)c1cccc([N+](=O)[O-])c1 ?
LGR2 antag: 73; EWS-Fli block: inactive; PAX8 inh HTS: inactive; F508del corr: inactive

Results for Cc1cccc(NC(=O)c2cc(NC(=O)c3ccccc3)ccc2N2CCCCC2)c1 ?
PAX8 inh HTS: inactive

What do the screens show for `CO[C@H]1CN(C)C(=O)c2ccc(NC(=O)C3CCOCC3)cc2OC[C@@H](C)N(CC2CC2)C[C@@H]1C`?
LGR2 antag: inactive; EWS-Fli block: inactive; PAX8 inh HTS: inactive; F508del corr: inactive

Results for COc1ccc(C(=O)Cn2c(C)nc([N+](=O)[O-])c2Br)cc1 ?
LGR2 antag: inactive; EWS-Fli block: inactive; PAX8 inh HTS: inactive; F508del corr: inactive

Results for C[C@@H]1CCCCO[C@H](CN(C)Cc2ccc(Cl)c(Cl)c2)[C@@H](C)CN([C@H](C)CO)C(=O)c2cc(NC(=O)CCCCCC(=O)Nc3ccccc3N)ccc2O1 ?
LGR2 antag: inactive; EWS-Fli block: inactive; PAX8 inh HTS: 73; F508del corr: inactive

How did CN(C)c1ccc(-n2cccc2/C=C/[N+](=O)[O-])cc1 do in these assays?
EWS-Fli block: inactive; PAX8 inh HTS: 71.5; F508del corr: inactive

How did C[N+](C)(C)CCC(=O)N1C/C(=C/c2ccccc2)C(=O)/C(=C\c2ccccc2)C1 do in these assays?
LGR2 antag: inactive; EWS-Fli block: 58; PAX8 inh HTS: inactive; F508del corr: inactive

What do the screens show for `CCS(=O)(=O)Nc1ccc2c(c1)C(=O)N(C)C[C@H](OC)[C@H](C)CN(C(=O)NC(C)C)[C@H](C)CO2`?
LGR2 antag: inactive; EWS-Fli block: inactive; F508del corr: inactive

Results for C[C@@H](NC(=O)[C@@H]1Cc2ccccc2CN1C(=O)OC(C)(C)C)C(=O)NC1CCCCC1 ?
LGR2 antag: inactive; PAX8 inh HTS: inactive; F508del corr: inactive

What do the screens show for `CCCCCN=C(N)N/N=C/c1c[nH]c2ccc(OC)cc12`?
EWS-Fli block: 57; PAX8 inh HTS: 107; F508del corr: inactive

Results for Cc1cccc(S(=O)(=O)N2C[C@H](O)COC[C@H]3O[C@H](CC(=O)NCCCN4CCOCC4)CC[C@@H]32)c1 ?
LGR2 antag: inactive; EWS-Fli block: inactive; PAX8 inh HTS: inactive; F508del corr: inactive

How did N#Cc1ccc(-c2ccc(C3[C@@H]4CN(C(=O)C5CC5)C[C@H]3N4)cc2)cc1 (some centres not stated) do in these assays?
LGR2 antag: 90.3; EWS-Fli block: inactive; PAX8 inh HTS: 98.4; F508del corr: inactive

What do the screens show for `COc1ccc(-c2ccc(CN3C(C(C)C)C(=O)N(Cc4cn(CCC5OCCCO5)nn4)CCS3(=O)=O)cc2)cn1` (configuration not stated)?
LGR2 antag: inactive; EWS-Fli block: inactive; PAX8 inh HTS: inactive; F508del corr: inactive

Results for CS(=O)(=O)N1C[C@@H]2N[C@H](C1)[C@@H]2c1ccc(-c2ccccc2)cc1 ?
LGR2 antag: inactive; EWS-Fli block: inactive; PAX8 inh HTS: 75.6; F508del corr: inactive

How did CC(C)(C)n1ncc2c(=O)n(Cc3cccc(Cn4cnc5c(cnn5C(C)(C)C)c4=O)c3F)cnc21 do in these assays?
LGR2 antag: inactive; EWS-Fli block: inactive; PAX8 inh HTS: 79; F508del corr: inactive

Results for O=C(Nc1ccc(F)cc1)N1CCCCN2[C@@H](CO)[C@@H](c3ccc(C#Cc4ccccc4)cc3)[C@@H]2C1 ?
LGR2 antag: inactive; EWS-Fli block: 62.6; PAX8 inh HTS: 77.4; F508del corr: inactive

Results for Cc1cc(C)c(C)c(S(=O)(=O)NNC(=O)c2cccc(S(=O)(=O)N3CCOCC3)c2)c1C ?
LGR2 antag: inactive; PAX8 inh HTS: inactive

How did C[C@H]1CN([C@@H](C)CO)C(=O)c2c(c3ccccc3n2C)-c2ccccc2CO[C@@H]1CN(C)S(=O)(=O)c1cccc(F)c1 do in these assays?
LGR2 antag: inactive; EWS-Fli block: inactive; PAX8 inh HTS: 102; F508del corr: inactive

How did CCCOc1cc(NCc2ccccc2)c2ncn(C(C)C)c2c1 do in these assays?
LGR2 antag: inactive; EWS-Fli block: inactive; PAX8 inh HTS: inactive; F508del corr: inactive

How did O=c1cc(-c2ccc(O)c(O)c2)oc2cc(O)c(C3OC(CO)C(O)C(O)C3O)c(O)c12 (configuration not stated) do in these assays?
LGR2 antag: inactive; EWS-Fli block: inactive; F508del corr: inactive

Results for O=C(Nc1cccc2ccccc12)c1ccc([N+](=O)[O-])o1 ?
LGR2 antag: inactive; EWS-Fli block: inactive; PAX8 inh HTS: 69; F508del corr: inactive

How did CC(=NNC(=S)Nc1ccc(C)cc1)c1ccccn1 do in these assays?
LGR2 antag: inactive; EWS-Fli block: inactive; PAX8 inh HTS: inactive; F508del corr: 16

What do the screens show for `C=CC[C@@H](CC(=O)N[C@@H](CO)Cc1ccccc1)C(=O)NC[C@@H](OC(=O)[C@@H](CC=C)CC(=O)OC(C)(C)C)c1ccccc1`?
LGR2 antag: inactive; EWS-Fli block: inactive; PAX8 inh HTS: inactive; F508del corr: inactive

What do the screens show for `O=C(N/N=C/c1ccc(Cl)cc1)c1cc(-c2cccnc2)nc2ccccc12`?
LGR2 antag: inactive; EWS-Fli block: 52; PAX8 inh HTS: inactive; F508del corr: inactive

How did Cc1nc([N+](=O)[O-])c(Br)n1Cc1ccc(Cl)c(Cl)c1 do in these assays?
LGR2 antag: inactive; EWS-Fli block: 54; PAX8 inh HTS: inactive; F508del corr: inactive

What do the screens show for `CC(C)CNS(=O)(=O)c1cc(C(=O)OC2CCOC2=O)c(Cl)cc1Cl` (configuration not stated)?
LGR2 antag: inactive; EWS-Fli block: inactive; PAX8 inh HTS: inactive; F508del corr: inactive
